Here are results for eight compounds from PubChem BioAssay (EPA / NIEHS).

A short description of experiment [1]: BSK_LPS_PGE2: BioMAP Diversity Plus: LPS Assay for Prostaglandin E2 (PGE2) Biomarker Activity (AID 2283082). Conditions: primary human HUVEC with PBMC; actives raise or lower the signal. The method in brief: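 PGE2 release measured by ELISA in an LPS-activated co-culture of human umbilical vein endothelial cells and peripheral blood mononuclear cells, read at 24 h post-dosing. DMSO served as baseline for bidirectional curve fitting.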

Read-out in experiment [2]: Macrophage colony-stimulating factor (MCSF), CSF1 (gene 1435)
Kind of experiment: BSK_LPS_MCSF: BioMAP Diversity Plus: LPS Assay for Macrophage colony-stimulating factor (MCSF) Biomarker Activity (AID 2283083). Conditions: primary human HUVEC with PBMC; actives raise or lower the signal. In outline: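 Compound is added to a human vascular primary co-culture of umbilical vein endothelium and blood mononuclear cells. After 24 h, M-CSF is quantified by ELISA. Signal changes are fitted in both directions against DMSO.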

Read-out in experiment [3]: Tissue Factor, F3 (gene 2152)
Kind of experiment: BSK_LPS_TissueFactor: BioMAP Diversity Plus: LPS Assay for Tissue Factor Biomarker Activity (AID 2283084). Conditions: primary human HUVEC with PBMC; actives raise or lower the signal. The method in brief: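 In this co-culture system of umbilical vein endothelium with PBMC, stimulated with LPS, cell-surface CD142 is detected by ELISA at 24 h. Endpoint values derive from bidirectional fitting, DMSO serving as baseline.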

Read-out in experiment [4]: Tumor necrosis factor (Homo sapiens) (UniProt P01375)
Kind of experiment: BSK_LPS_TNFa: BioMAP Diversity Plus: LPS Assay for Tumour Necrosis Factor alpha (TNFa) Biomarker Activity (AID 2283085). Conditions: primary human HUVEC with PBMC; actives raise or lower the signal. In outline: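 TNFa was quantified by ELISA in LPS-activated co-cultures of human endothelial cells and PBMC, 24 h post-dosing. Both increases and decreases versus DMSO were fitted.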

Read-out in experiment [5]: Vascular cell adhesion molecule 1 (VCAM1), VCAM1 (gene 7412)
Description: BSK_LPS_VCAM1: BioMAP Diversity Plus: LPS Assay for Vascular cell adhesion molecule 1 (VCAM1) Biomarker Activity (AID 2283086). Conditions: primary human HUVEC with PBMC; actives raise or lower the signal. The method in brief:
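VCAM-1 quantified by ELISA in an LPS-activated co-culture of human endothelial cells and peripheral blood mononuclear cells, read 24 h post-treatment. Fitted in both directions versus DMSO; parallel SRB staining flags overt cytotoxicity.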

Read-out in the next experiment: CD38, CD38 (gene 952)
Kind of experiment: BSK_SAg_CD38: BioMAP Diversity Plus: SAg Assay for CD38 Biomarker Activity (AID 2283087). Conditions: primary human HUVEC with PBMC; actives raise or lower the signal. In outline:
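CD38 quantified by ELISA (fluorescence) in a superantigen-activated endothelial cell–PBMC co-culture at 24 h post-dose. Activity fitted in both directions relative to DMSO; parallel SRB and Alamar Blue cytotoxicity read-outs.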

Read-out in the next experiment: CD40, CD40 (gene 958)
Kind of experiment: BSK_SAg_CD40: BioMAP Diversity Plus: SAg Assay for CD40 Biomarker Activity (AID 2283088). Conditions: primary human HUVEC with PBMC; actives raise or lower the signal. In outline: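 Fluorescence ELISA read-out of CD40 from umbilical vein endothelium plus peripheral blood mononuclear cells, sampled 24 h after dosing. Values come from bidirectional curve fitting with DMSO as baseline.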

Read-out in another experiment: CD69, CD69 (gene 969)
Description: BSK_SAg_CD69: BioMAP Diversity Plus: SAg Assay for CD69 Biomarker Activity (AID 2283089). Conditions: primary human HUVEC with PBMC; actives raise or lower the signal. In outline:
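ELISA, fluorescence read-out: CD69 on human umbilical vein endothelial cell + PBMC co-culture, 24 h post-dosing. Gain or loss of signal fitted bidirectionally against DMSO baseline.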

Read-out in experiment [6]: Monocyte Chemoattractant Protein-1 (MCP1), CCL2 (gene 6347)
Kind of experiment: BSK_SAg_MCP1: BioMAP Diversity Plus: SAg Assay for Monocyte Chemoattractant Protein-1 (MCP1) Biomarker Activity (AID 2283090). Conditions: primary human HUVEC with PBMC; actives raise or lower the signal. In outline: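 Values derive from bidirectional fitting of ELISA-measured MCP1 against DMSO controls. Readings were taken 24 h after dosing human vascular endothelial cells co-cultured with peripheral blood mononuclear cells under superantigen stimulation.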

Read-out in experiment [7]: E-selectin (Homo sapiens) (UniProt P16581)
Description: BSK_SAg_Eselectin: BioMAP Diversity Plus: SAg Assay for Eselectin Biomarker Activity (AID 2283091). Conditions: primary human HUVEC with PBMC; actives raise or lower the signal. The method in brief: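 Primary human endothelial cells and peripheral blood mononuclear cells were co-cultured and exposed to chemical for 24 hours. E-selectin levels were then quantified by ELISA, with bidirectional curve fitting normalised to DMSO controls.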

Read-out in experiment [8]: Monokine induced gamma interferon (MIG), CXCL9 (gene 4283)
Kind of experiment: BSK_SAg_MIG: BioMAP Diversity Plus: SAg Assay for Monokine induced gamma interferon (MIG) Biomarker Activity (AID 2283092). Conditions: primary human HUVEC with PBMC; actives raise or lower the signal. The method in brief:
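ELISA readout of MIG/CXCL9; primary human umbilical vein endothelial cells co-cultured with peripheral blood mononuclear cells; 24 h post-dose; gain/loss fit vs DMSO baseline.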

Experiment [9] in a line: BSK_SAg_PBMCCytotoxicity: PBMC Cytotoxicity Assessment in the BioMAP Diversity Plus: SAg Assay (AID 2283093).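 Note: fitted both ways against DMSO so a hit may be loss or gain of signal.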 Conditions: primary human HUVEC with PBMC. In outline:
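PBMC viability by Alamar Blue reduction, fluorescence read at 546/580 nm after 6 h dye exposure. Cells were dosed 1 h before SEB plus TSST-1 activation (20 ng/mL final each), then held 90 h; endothelial/PBMC human co-culture.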

Read-out in experiment [10]: Interleukin-8 (IL8), CXCL8 (gene 3576)
Description: BSK_SAg_IL8: BioMAP Diversity Plus: SAg Assay for Interleukin-8 (IL8) Biomarker Activity (AID 2283094). Conditions: primary human HUVEC with PBMC; actives raise or lower the signal. In outline:
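ELISA readout of IL-8 from a superantigen-activated endothelial/PBMC primary human co-culture, taken 24 h post-dosing and fitted in both directions against DMSO; parallel SRB total-protein staining flags overt cytotoxicity.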

Experiment [11] in a line: BSK_SAg_Proliferation: Cell Proliferation Assessment in the BioMAP Diversity Plus: SAg Assay (AID 2283095).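 Note: relative cell number as total protein by SRB absorbance in sub-confluent culture.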 Conditions: primary human HUVEC with PBMC. In outline: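 Relative cell number in the endothelial cell/PBMC co-culture was quantified at 96 h by SRB staining (0.1% SRB, 10% TCA fixation, read at 560 nm). Curves were fitted in both directions relative to DMSO baseline.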

Experiment [12] in a line: BSK_SAg_SRB: Viability Assessment in the BioMAP Diversity Plus: SAg Assay (AID 2283096).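 Note: cells read one day after compound addition; hits may be either gain or loss of signal compared with DMSO.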 Conditions: primary human HUVEC with PBMC. The method in brief: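 Compounds were added to a human vascular co-culture of umbilical vein endothelium and PBMC. After 24 h, parallel cultures were fixed with 10% TCA, stained with 0.1% sulforhodamine B and read at 560 nm. Gain or loss of signal was fitted relative to DMSO.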

As a reminder, the AC50 is the midpoint of the concentration-response curve, whichever way the signal moves.

The structures appear in SMILES notation. Active and inactive are the calls of the source. Rule for the calls: active = hit-call score of the fitted dose curve at least 0.9, where 1 is the maximum; inactive = score below 0.9.

Sequence of Tumor necrosis factor (Homo sapiens) (P01375 whole entry, looked up): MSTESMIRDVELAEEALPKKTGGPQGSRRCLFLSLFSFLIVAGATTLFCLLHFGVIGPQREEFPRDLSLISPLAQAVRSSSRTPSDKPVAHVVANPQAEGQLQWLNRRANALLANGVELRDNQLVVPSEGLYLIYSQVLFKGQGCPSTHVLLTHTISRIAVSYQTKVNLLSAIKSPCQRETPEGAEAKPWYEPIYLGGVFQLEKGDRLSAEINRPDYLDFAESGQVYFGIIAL
Sequence of E-selectin (Homo sapiens) (P16581 whole entry, looked up): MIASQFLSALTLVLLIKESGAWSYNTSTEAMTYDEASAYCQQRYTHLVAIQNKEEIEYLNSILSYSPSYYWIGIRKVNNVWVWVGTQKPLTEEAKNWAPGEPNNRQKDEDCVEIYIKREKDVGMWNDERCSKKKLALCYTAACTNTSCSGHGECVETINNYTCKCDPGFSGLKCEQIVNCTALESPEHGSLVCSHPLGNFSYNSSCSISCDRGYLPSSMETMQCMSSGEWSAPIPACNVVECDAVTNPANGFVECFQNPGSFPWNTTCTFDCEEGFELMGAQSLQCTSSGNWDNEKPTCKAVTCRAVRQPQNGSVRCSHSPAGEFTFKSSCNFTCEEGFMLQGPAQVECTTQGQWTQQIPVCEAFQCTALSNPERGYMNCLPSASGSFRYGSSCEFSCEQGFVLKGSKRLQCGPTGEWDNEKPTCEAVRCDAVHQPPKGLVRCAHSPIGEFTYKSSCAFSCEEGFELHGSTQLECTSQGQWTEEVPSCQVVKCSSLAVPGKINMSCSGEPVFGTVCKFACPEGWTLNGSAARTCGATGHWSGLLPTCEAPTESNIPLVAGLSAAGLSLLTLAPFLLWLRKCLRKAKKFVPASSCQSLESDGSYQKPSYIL

For the compound `Oc1ccccc1Cl`, the outcome is “inactive” in experiment [1]; “inactive” in [2]; “inactive” in [3]; “inactive” in experiment [4]; “inactive” in experiment [5]; “inactive” in the experiment with CD38, CD38 (gene 952). The outcome was “inactive” in the experiment with CD40, CD40 (gene 958); “inactive” with CD69, CD69 (gene 969); “inactive” in [6]; “inactive” in experiment [7]; “inactive” in [8]; “inactive” in experiment [9]. In addition, the result in experiment [10] and in experiment [11] was inactive.

In the case of `O=[N+]([O-])c1ccc(Oc2ccc(Cl)cc2Cl)cc1`, the outcome in experiment [1] was “inactive”; in experiment [3] it was “inactive”; in experiment [4] it was “inactive”; in experiment [5] it was “inactive”; with CD69, CD69 (gene 969), “inactive”; in experiment [8], “inactive”. For the same compound, the outcome in [9] was inactive. The AC50 in [2] was 31.1 µM (active); with CD38, CD38 (gene 952) it was 29.8 µM (active); with CD40, CD40 (gene 958) it was 20 µM (active); in experiment [6], 29.1 µM (active); in experiment [7], 27.4 µM (active); in experiment [10] it was 33.9 µM (active). Also, the AC50 in experiment [11] was 32 µM (active).

For `O=C1CCCO1`, the outcome in experiment [1] was “inactive”; in [2], “inactive”; in [3], “inactive”; in experiment [4], “inactive”; in [5], “inactive”; in the experiment with CD38, CD38 (gene 952), “inactive”. Further, the outcome with CD40, CD40 (gene 958) is “inactive”; in the experiment with CD69, CD69 (gene 969), “inactive”; in experiment [6], “inactive”; in experiment [7], “inactive”; in [8], “inactive”; in experiment [9], “inactive”. In addition, the outcome in [10], in [11] and in experiment [12] was inactive.

For the compound `C=CCc1ccc2c(c1)OCO2`, the outcome was “inactive” in [1]; “inactive” in experiment [2]; “inactive” in experiment [3]; “inactive” in [4]; “inactive” in [5]; “inactive” in the experiment with CD38, CD38 (gene 952). Moreover, the outcome with CD40, CD40 (gene 958) is “inactive”; with CD69, CD69 (gene 969) it was “inactive”; in experiment [6], “inactive”; in experiment [7] it was “inactive”; in experiment [8], “inactive”; in [9], “inactive”. In addition, the outcome in experiment [10], in experiment [11] and in experiment [12] was inactive.

With `CCCCCCCCOC(=O)c1ccc(C(=O)OCCCCCCCC)c(C(=O)OCCCCCCCC)c1`, the outcome is “inactive” in experiment [1]; “inactive” in [2]; “inactive” in experiment [3]; “inactive” in [4]; “inactive” in experiment [5]; “inactive” with CD38, CD38 (gene 952). Further, the outcome in the experiment with CD40, CD40 (gene 958) was “inactive”; with CD69, CD69 (gene 969), “inactive”; in [6] it was “inactive”; in experiment [7] it was “inactive”; in experiment [8] it was “inactive”; in [9], “inactive”. For the same compound, the outcome in experiment [10], in [11] and in [12] was inactive.

With `CCCCC(CC)COC(=O)c1ccc(C(=O)OCC(CC)CCCC)c(C(=O)OCC(CC)CCCC)c1` (stereo not drawn), the outcome in experiment [1] is “inactive”; in experiment [2] it was “inactive”; in [3], “inactive”; in experiment [4] it was “inactive”; in experiment [5], “inactive”; with CD38, CD38 (gene 952), “inactive”. The outcome with CD40, CD40 (gene 958) was “inactive”; with CD69, CD69 (gene 969), “inactive”; in experiment [6] it was “inactive”; in [7] it was “inactive”; in [8], “inactive”; in experiment [9] it was “inactive”. Further, the result in [10], in [11] and in experiment [12] was inactive.

Regarding `[As]#[In]`, the outcome in [1] is “inactive”; in [2], “inactive”; in experiment [3], “inactive”; in experiment [4] it was “inactive”; in experiment [5] it was “inactive”; with CD38, CD38 (gene 952), “inactive”. Also, the outcome with CD40, CD40 (gene 958) was “inactive”; with CD69, CD69 (gene 969), “inactive”; in experiment [6], “inactive”; in experiment [7] it was “inactive”; in [8], “inactive”; in [9], “inactive”. The outcome in [10], in experiment [11] and in experiment [12] was inactive.

Turning to `ClCCOCCCl`, the outcome was “inactive” in experiment [1]; “inactive” in [2]; “inactive” in [3]; “inactive” in [4]; “inactive” in experiment [5]; “inactive” in the experiment with CD38, CD38 (gene 952). For the same compound, the outcome in the experiment with CD40, CD40 (gene 958) is “inactive”; with CD69, CD69 (gene 969) it was “inactive”; in experiment [6], “inactive”; in [7], “inactive”; in [8], “inactive”; in [9] it was “inactive”. In addition, the outcome in experiment [10], in [11] and in experiment [12] was inactive.
